The assay has as its system HL-1. Briefly: cardiomyocyte survival under oxidative or metabolic stress – cell-based, panel, H9c2 and HL-1, ATP luminescence, set 2, SAR follow-up (AID 651871).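 Further: cells exposed to stressor for 2 h before ATP readout; reference of the scale not given here.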 To be noted: H9c2/HL-1 cardiomyocytes, 2-deoxyglucose stress, with 2-deoxyglucose, run 13, at 19.8 µM (top of the series).

Values joined by “and” are separate entries in the source; they are usually repeats but may differ in a detail not shown here. Identical values can stand only once.

Regarding `COc1ccc2c(c1OC)C(=O)N1c3ccccc3C(=O)N(Cc3cccc(Cl)c3Cl)C21` (stereo unspecified), the activity (protection/inhibition) was 84.6% and 38.5%.
